About 2,300 (0.66%) of roughly 350,000 compounds were called active. The sample holds actives, similar compounds and a random draw of the others, so the mix is not that of the screen. Values without a mark were called inactive.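 The calls were made as follows: active = mean inhibition of at least 50% after viability correction, with every replicate also passing that limit; inconclusive = mean reaches 50% but only one of two replicates passes; inactive = the rest.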
Assay: blockers of EWS/Fli transcriptional output – A673 cells, NR0B1 luciferase, luminescence, MLPCN library, primary screen (AID 651661);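 also: firefly luciferase signal divided by Alamar Blue viability fluorescence both relative to DMSO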
Conditions: A673 NR0B1-luciferase reporter, viability-normalised; at 12.6 µM; hits give high values
CCOc1ccc(C(=O)Nc2ccc(CN3CCOCC3)cc2)cc1Cl showed an inhibition of -7.97%.
Work on COc1ccc2c3c(n(C)c2c1)[C@H](CO)N(Cc1ccccc1Cl)CC31CN(C(=O)CN(C)C)C1 yielded an inhibition of 6.01%.
In the case of N#C[C@@H]1[C@H](c2ccccc2-c2ccccc2F)[C@@H](CO)N1C(=O)c1ccccn1, the inhibition is reported as 31.4%.
For COc1ccc(NC(=O)C2Cc3c(-c4ccc(Cl)cc4)ccnc3O2)cc1 (configuration not stated), the inhibition was -1.76%.
With CO[C@H]1CN(C)C(=O)c2ccc(NS(=O)(=O)c3ccccc3)cc2OC[C@H](C)N(Cc2nccs2)C[C@@H]1C the inhibition was 3.5%.
With COc1ccc(-c2cc(NC=O)c3ncc(-c4cc(OC)c(OC)c(OC)c4)n3c2)c(OC)c1 the inhibition was 52.4% (active).
With CC(NC(=S)Nc1ccc(OC(F)F)cc1)c1ccc(F)cc1 (configuration not stated) the inhibition was 0.035%.
Molecule CN1CCN(CCCCOc2ccccc2-c2ccccc2)CC1 has an inhibition of -2.32%.
In the case of CCCn1nc(C(=O)Nc2ccc3nc(C)sc3c2)c2ccccc2c1=O, the inhibition is reported as -12%.
C[C@H](CO)N1C[C@H](C)[C@H](CN(C)C(=O)NC2CCCCC2)Oc2ccc(NC(=O)CCCN(C)C)cc2CC1=O gave an inhibition of -7.51%.
With CO[C@@H]1CN(C)C(=O)c2cc(NC(=O)C3CC3)ccc2OC[C@@H](C)N(C(=O)c2ccncc2)C[C@H]1C the inhibition was 2.15%.
With CC(C)CNC(=S)Nc1ccc(F)cc1 the inhibition was 86.6% (active).
Molecule CC(C)CC#Cc1ccc2c(c1)O[C@H](CN(C)Cc1ccccc1F)[C@@H](C)CN([C@@H](C)CO)S2(=O)=O has an inhibition of -16.5%.
CS(=O)(=O)N1CC2(C1)[C@H](c1ccccc1)[C@H](CO)N2Cc1ccc(F)cc1 gave an inhibition of -3.95%.
With COC(=O)C[C@@H]1C[C@H]2c3cc(NC(=O)Nc4ccc(F)cc4)ccc3O[C@H]2[C@@H](CO)O1 the inhibition was 6.58%.
CO[C@@H]1CN(C)C(=O)c2cc(NC(=O)Nc3ccccc3F)ccc2OC[C@H](C)NC[C@H]1C gave an inhibition of -10.4%.
In the case of CCOc1ccc(C(=O)NC(=S)Nc2ccc(N3CCOCC3)c(Cl)c2)cc1[N+](=O)[O-], the inhibition is reported as 72% (active).
In the case of COC(=O)c1ccc(NCc2cc(O)ccc2O)cc1, the inhibition is reported as 61.8% (active).
Cc1onc(-c2ccccc2)c1C(=O)N=C(N)c1ccc(Cl)cc1 gave an inhibition of -16.4%.
Molecule Cc1cccc(NC(=O)C(C)SCc2ccccc2)c1 (configuration not stated) has an inhibition of -20.7%.
For CC(C)c1cc(C(=O)NC2CCCCCC2)c2ccccc2n1, the inhibition was -3.93%.
With CC(=O)N1[C@H](C(=O)N(C)C)[C@@H](CO)[C@@H]2Cn3c(ccc(-c4ccccc4)c3=O)[C@@H]21 the inhibition was 0.262%.
